Values joined by “and” are separate entries in the source; they are usually repeats but may differ in a detail not shown here. Identical values can stand only once. The panel holds about 83,000 compounds, 20% with a hit somewhere; the sample as a whole holds those more often.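 Single-concentration screen, 48 h exposure, 96-well plates. Endpoint: percent growth. Below 10 = active.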 Unmarked numbers belong to inactive results. Active and inactive are the calls of the source.
The molecules below were run on HL-60(TB) leukemia (assay: NCI-60 one-dose screen, 48 h (100 = growth as untreated, 0 = no growth, -100 = all killed)). Conditions: 10 µM unless noted.

Structure (SMILES) | growth
COc1ccc(-c2cc(=O)c3c(O)cc(O)cc3o2)cc1 | 73.4% and 103%
O=C1CSC(c2ccccc2Cl)N1c1nnc(Cn2nnc3ccccc32)o1 (stereo not given) | 84.4%
O=c1oc2c(cnc3ccccc32)cc1-c1ccsc1 | 96.7%
COc1ccc(-c2nn(-c3cccc(Cl)c3)cc2-c2c(C#N)c(=O)n3[nH]c(-c4ccccc4)nc3c2C#N)cc1 | 79.9%
Cc1nc(Nc2n[nH]c3c2CN(C(=O)N[C@H](CN(C)C)c2ccccc2)C3(C)C)c2sccc2n1 | -30.6% (active)
Cc1ccc(NC(=O)N[C@@H](Cc2cc(F)cc(F)c2)C(=O)N[C@@H]2C(=O)N3CCC[C@H]3C(=O)N3CCOC[C@H]3C(=O)N[C@@H](C)C(=O)N3C[C@H](C)C[C@H]3C(=O)O[C@H]2C)cc1 | 14.5%
O=C(O)/C(=C\c1ccc(Cl)cc1)c1ccc(Cl)cc1 | 53.3%
COc1ccc(-c2c(N)noc2-c2cc(OC)c3c(c2)OCCO3)cc1 | -30.8% (active)
COc1cc2c(cc1OC)C1(C)N(CC2)C(=O)OC1(C)C (stereo not given) | -79.2% (active)
OCCN(CCO)c1ccc2ccccc2c1 | 87.9%
Nc1nc(=S)c2ncn(C3OC(CO)C(O)C3O)c2[nH]1 (stereo not given) | 96.4% and 21.3%
Cn1cc(-c2csc(-c3ccc(Cl)cc3)n2)c2cccnc21 | 7.96% [100 µM] (active)
CCOC(=O)c1c(NC(=O)C2CCCCC2C(=O)O)sc2c1CCCC2 (stereo not given) | 102%
NNC(=O)/C(=C\c1ccc([N+](=O)[O-])cc1)CC(=O)c1ccc(Cl)c(Cl)c1 | 98.9%
Cc1cc(C(=O)O)c(C)cc1C(=O)O | 113%
O=C1c2cccc3cccc(c23)C(=O)N1Nc1nc(NC2CCCCC2)nc(N2CCOCC2)n1 | 101%
COc1ccc(/C=N/NC(=O)CCN2c3ccccc3Sc3ccccc32)cc1 | 82%
COC(=O)CCC(=O)C(=O)OC | -21% [10 mM] (active)
CCN(CC)CCCC(C)Nc1c2ccc(Cl)cc2nc2ccc(O)cc12 (stereo not given) | 45.7%
C[C@]12CCC(=O)C[C@H]1CC[C@@H]1[C@@H]2CC[C@@]2(C)[C@H]1CC[C@]2(O)C(=O)CO | 126%

Structure (SMILES) | growth
O=C(Nc1ccc(OS(=O)(=O)c2ccccc2)cc1)C12CC3CC(CC(C3)C1)C2 | 37.3%
CCOC(=S)SCc1ccc(Cl)cc1 | 65.8%
COc1ccc(-c2ccccc2)cc1C(=O)c1ccc(-c2ccccc2)cc1 | 71.4%
CCOC(=O)c1cc2c(=O)oc3ccccc3c2oc1=O | 106%
Cc1ccc(Nc2cc(N)nc(N)n2)cc1Cl | 98.7%
N#CCN1C(=O)C2C3=C(CCCC3)SC2N=C1CN1CCCC1 (stereo not given) | 66.3%
COc1ccc2c(c1)[n+](=O)c(/C=C/C(=O)c1cc(OC)c(OC)c(OC)c1)c(C)n2[O-] | -49.1% (active)
S=c1[nH]cccc1-c1nnc2n1Nc1nc3ccc(Cl)cc3cc1CS2 | 104%
Nc1ncnc2c1ncn2C1CC(O)C(CO)O1 (stereo not given) | 79.7% and 95.3%
COc1cccc(C2=NN(C(C)=O)C(c3cc(OC)c(OC)c(OC)c3)C2)c1 (stereo not given) | -17.8% (active)
COc1ccc(C2C3=C(COC3=O)N(CCO)c3cc4c(cc32)CCC4)cc1 (stereo not given) | 4.72% (active)
CCCCn1c(=O)[nH]c(N)c([C@@H]2c3c([nH]c(=O)n(CCCC)c3=O)Oc3ccc4ccccc4c32)c1=O | 13.4%
c1ccc(N2N=C(c3cccc(Nc4ccncc4)c3)CC2c2ccc3c(c2)OCO3)cc1 (stereo not given) | -21.1% (active)
COc1ccc(-c2nn(-c3cccc(NC(=O)c4ccc(Cl)c(Cl)c4)c3)cc2-c2ccncc2)cc1Cl | 89.1%
COc1ccc(OC)c(C(=O)/C=C/c2cc3c(c(OC)c2OC)OCO3)c1 | 48.6%
COc1ccc(NC(=O)C(=O)c2c[nH]c3ccc(F)cc23)cc1 | 79%
COc1ccc(C(=O)c2cc(C)c(OC)c(C)c2)c(OC)c1O | -25.8% (active)
O=C(NCCc1ccccc1)C1CCC(=O)N1Cc1ccc(Br)cc1 (stereo not given) | 89%
CC(=O)NC(Cc1ccccc1)C(=O)Oc1ccc2ccccc2c1 (stereo not given) | 110% and 83.4%
c1ccc(-c2nc(N3CCNCC3)c3nc(-c4ccccc4)oc3n2)cc1 | -49.6% (active)

Source: PubChem BioAssay (NCI)
